# Source: PubChem BioAssay (National Center for Advancing Translational Sciences (NCATS))
# IL-1B inflam inh – inflammasome signaling inhibition, IL-1 beta readout; actives 4.7% (n = 360,000); activity change, % at 57.5 µM; THP-1 LPS/ATP IL-1B secretion, AlphaLISA, 16 h; active compounds read low; AID 743279; in the data active = activity change below about -50%; inconclusive = mostly about -30% to -49%
#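 Secreted IL-1B measured by AlphaLISA bead assay after 16 h compound exposure of THP-1 cells; compounds (final up to 57.5 uM) added 1 h before LPS (250 ng/mL) and ATP (1.25 mM) stimulation; lower signal means less secretion.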
# ELG1 repair inh – inhibitors of ELG1-dependent DNA repair in HEK293T cells; Potency, µM (titrated, usually from 46.1 µM), for inactives: at the highest dose activity change, negative = inhibition, usual class: inhibitors; actives 2.3% (n = 330,000); HEK293T ELG1-luciferase reporter, luminescence, 16 h; DNA damage induced by 5-fluorouridine; also: potency is read from the fitted curve at half-maximal effect; nearly all actives have a fitted effect of over 55% in size
#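 5-Fluorouridine DNA damage + compound/DMSO, 2,000 cells/well, 16 h, 37 °C/5% CO2. ONE-Glo, 30 min RT, luminescence. Readout = decrease in reporter signal.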
# HT1080-NT tox – kills 2HG-producing HT-1080-NT fibrosarcoma cells; AID 686970; actives 1.6% (n = 360,000); HT-1080-NT fibrosarcoma viability, CellTiter-Glo ATP luminescence, 48 h; Potency, µM (doses to about 46.1 µM), for the others: top-dose activity, negative = less viability, most hits filed as cytotoxic;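 also: NT is the 2HG producing partner of a matched IDH1 knockdown line; potency is read from the fitted curve at half-maximal effect; 0% = DMSO-treated cells and -100% = media-only wells without cells; nearly all actives have a fitted effect of over 55% in size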
#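 HT-1080-NT fibrosarcoma cells (2HG-overproducing), 750 cells/well in RPMI with 5% FBS, dosed after 2 h and incubated 48 h at 37C. CellTiter-Glo luminescence normalized to DMSO and no-cell wells; concentration-response curves fitted and classed.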
# DT40 TDP1 CPT – growth inhibition of DT40 Tdp1-/-;hTDP1 cells with camptothecin (screen for TDP1 inhibitors) | chicken DT40 Tdp1-/-;hTDP1 cells + 20 nM CPT, ATP luminescence, 48 h | Potency, µM (highest dose often 46.2 µM), inactives show at the top dose activity change, negative = growth inhibition, usual class: inhibitors | actives 12% (n = 420,000) | AID 686979; also: potency is read from the fitted curve at half-maximal effect; nearly all actives have a fitted effect of over 55% in size
#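 Chicken DT40 Tdp1-/- cells complemented with human TDP1, 400 cells/well, exposed to compounds plus 20 nM camptothecin for at least 48 h at 37 C; viability read as ATP content by CellTiter-Glo luminescence.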
# HT1080 IDH1KD tx – kills HT-1080 cells with IDH1 knockdown; HT-1080 IDH1 knockdown viability, ATP luminescence, 48 h; Potency, µM (doses to about 46.1 µM), for inactives: top-dose activity, negative = toxicity, hits mostly cytotoxic; actives 2% (n = 360,000);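 also: potency is read from the fitted curve at half-maximal effect; 0% = DMSO wells and -100% = cell-free medium wells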
#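 After a 2 h attachment period, IDH1KD HT-1080 cells took pin-transferred compound for 48 h at 37 °C; ATP-based luminescence after 10 min room-temperature reagent incubation reported viability.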
# TDP1 cell noCPT – qHTS for Inhibitors of human tyrosyl-DNA phosphodiesterase 1 (TDP1): qHTS in cells in absence of CPT | AID 686978, 2013 | actives 15% (n = 420,000) | DT40 Tdp1-/- hTDP1 cells, no CPT, ATP luminescence, 48 h | Potency, µM (doses to about 46.2 µM), for the others: top-dose activity change, negative = growth inhibition, hits mostly inhibitors; also: potency is read from the fitted curve at half-maximal effect; nearly all actives have a fitted effect of over 55% in size
#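 Chicken DT40 Tdp1-/- cells complemented with human TDP1, screened without camptothecin (DMSO vehicle only), 400 cells/well. Compounds pin-transferred, cells incubated at 37 °C for at least 48 hr. Growth read as ATP-dependent luminescence (CellTiter-Glo, 30 min at RT).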
# Active calls of the source: *; ? = inconclusive; / = no result shown; [ ] = dose if it differs, or a comment. Sampled rows, rich in hits. Any-hit rate of the full collection: about 19%. Unless noted, calls follow the shape of the dose curve; as a rule, active = well fitted curve in the direction sought with a large enough effect; inconclusive = small, poorly fitted or top-dose-only effect, or another doubt; inactive = no such curve, though single readings can be large; an effect the other way counts as inactive or inconclusive. Unless noted, % is scaled to controls: 0 for no effect and ±100 for the full control effect.
SMILES,IL-1B inflam inh,ELG1 repair inh,HT1080-NT tox,DT40 TDP1 CPT,HT1080 IDH1KD tx,TDP1 cell noCPT
O=C(c1cc(F)c(F)c(F)c1F)N1CCN(C(=O)C2CCCO2)CC1 (stereo not given),5.5,13.1%,-1.0%,1.5%,-6.4%,-7.0%
COc1cccc(NC(=O)CSc2nc3ccccc3c(=O)n2C)c1,-15.0,9.2µM*,-0.6%,16.4µM*,?,23.1µM*
Cc1ccc2nc(-c3cccc(SC4CCCCC4)c3)c(NCc3ccccc3)n2c1,-2.7,25.9µM*,?,25.9µM*,-21.9%,18.4µM*
O=C(Cn1cnc([N+](=O)[O-])n1)c1ccc(O)c(O)c1,47.2,-2.0%,-11.3%,-15.6%,-2.7%,-10.1%
O=C(CCc1ccc(S(=O)(=O)NCc2ccccc2)cc1)N1CCN(Cc2ccc3c(c2)OCO3)CC1,?,?,-3.4%,31.6µM*,-5.9%,?
O=C(CCCCCNC(=O)N1CCn2c1nc1ccccc12)NCCc1ccccc1,0.0,5.0%,2.4%,?,2.2%,?
CCOC(=O)N1C(=O)[C@](c2ccc(Cl)cc2)(C(C)C)N1C(=O)OCC,-98.2*,-13.2%,-20.5%,18.4µM*,-29.5%,14.6µM*
CN1CCN(c2ccc(NC(=O)c3ccc(C(F)(F)F)cc3)cn2)CC1,?,?,-0.6%,-11.5%,?,-17.5%
CC(=O)c1cccc(-c2ccnc3c2CC(C(=O)Nc2cccc(C(F)(F)F)c2)O3)c1 (stereo not given),44.1,/,-26.6%,25.9µM*,-14.5%,13µM*
COc1ccc(CN2C(=O)c3ccccc3C2c2nnnn2C(C)C)cc1OC (stereo not given),0.0,/,5.1%,2.9%,11.1%,-24.1%
CCOC(=O)C1CCN(C(=O)C2CCCN(S(=O)(=O)c3ccc(OCC)c(Cl)c3)C2)CC1 (stereo not given),8.0,?,?,6.51µM*,-21.5%,5.8µM*
COP(=O)(OC)c1ccc(NCc2cc(O)ccc2O)cc1,0.0,/,-0.6%,4.61µM*,0.5%,4.11µM*
Cc1cc(C)c2cc(CN(CCN3CCCC3)C(=O)Nc3ccc(F)cc3)c(=O)[nH]c2c1,-80.4*,?,?,14.6µM*,18.4µM*,20.6µM*
CC(=O)c1cccc(NC(=O)C2Cc3c(-c4cccc(C(C)=O)c4)ccnc3O2)c1 (stereo not given),-0.1,/,-25.4%,16.4µM*,-15.3%,14.6µM*
Cc1ccccc1CC(=O)Nc1sc(C(C)C)cc1C(=O)N1CCOCC1,-26.2,-2.9%,-5.2%,-23.2%,2.2%,0.5%
COc1cccc(CC(=O)Nc2sc3c(c2C(N)=O)CCCC3)c1,30.9,-3.0%,-26.2%,-25.3%,-19.0%,?
C[C@@H](C(=O)NCc1ccc(S(C)(=O)=O)cc1)[C@H]1C[C@]1(C)[C@H](NC(=O)OCc1ccccc1)c1ccccc1,-9.1,?,2.6%,?,1.1%,?
CCN(CC)S(=O)(=O)c1cccc(C(=O)Nc2cc(C)on2)c1,14.2,-27.7%,11.6%,3.5%,8.0%,4.6%
CN[C@H]1C[C@H]2c3cc(-c4ccccc4)ccc3CCN2C(=O)[C@H]1[C@H](C)O,-0.4,/,?,?,-4.5%,?
Cc1ccccc1Cn1cnc2nc3c(cc2c1=O)CC(C)CC3 (stereo not given),/,/,/,16.4µM*,/,2.59µM*
CCN(CC)C(=O)C1=C(C)N(Cc2ccc(C(C)(C)C)cc2)C(=O)C(CC(=O)NCCCCc2ccccc2)C1 (stereo not given),?,/,?,-103.1%,?,?
CCN(CC(=O)Nc1ccccc1C(F)(F)F)C(=O)CCc1nc2sc3c(c2c(=O)[nH]1)CCCC3,-4.2,-5.9%,-5.1%,?,-5.5%,16.4µM*
CC1=C(C(=O)OC2CCCC2)C(c2ccc(C)o2)C2=C(CC(c3cccs3)CC2=O)N1 (stereo not given),-27.8,-20.4%,?,?,?,16.4µM*
CC1CCc2c(sc(NC(=O)C3c4ccccc4Oc4ccccc43)c2C(=O)OC(C)C)C1 (stereo not given),/,/,/,-2.2%,/,-0.2%
COc1ccc(CCN(C(=O)c2snc(C(N)=O)c2N)C(C(=O)NCC2CCCO2)c2ccc(F)cc2)cc1OC (stereo not given),2.4,-20.8%,15.0%,?,6.6%,29.1µM*
COCCn1c(N2CCN(c3ccccc3)CC2)nc2c1c(=O)n(C)c(=O)n2C,60.7,?,12.0%,-26.3%,6.5%,?
